# Source: the antibiotic and cytotoxicity screens of Wong et al. (2023)
# In all, about 39,000 compounds went through this assay and about 1,500 (3.8%) were called active. For the sample, actives were picked, then their nearest neighbours and some compounds at random.
# System: HSkMC (human skeletal muscle cells)
# Experiment: cytotoxicity call (relative viability < 0.9)
# Settings: 10 µM
row,SMILES,cytotoxicity call
1,C=C(C)C1C2OC(=O)C1C1(O)CC3OC34C(=O)OC2C14C (configuration not stated),inactive
2,C[C@H]1O[C@H](n2cnc3c(N)ncnc32)C[C@@H]1O,inactive
3,[O-][n+]1ccccc1[S][Zn][S]c1cccc[n+]1[O-],active
4,CCCCCCCCCCCCCCCC[n+]1ccccc1,active
5,CNC(=O)Oc1ccc2c(c1)C1(C)CCN(C)C1N2C (configuration not stated),inactive
6,C=CCC1(C(C)CCC)C(=O)N=C([S-])NC1=O.[Na+] (configuration not stated),inactive
7,S=C=Nc1cccc(C2(N3CCCCC3)CCCCC2)c1,inactive
8,CC(=O)[O][Hg][c]1ccccc1,active
9,O=c1cccc2n1C[C@@H]1C[C@H]2CN(C[C@H](O)/C=N/n2cnnc2)C1,inactive
10,CCC(N)C(O)c1ccc(O)c(O)c1.Cl (configuration not stated),inactive
11,Cn1cc(N2C[C@@H]3CN(CCO)C[C@@H]3C2=O)cn1,inactive
12,COc1cc2c(cc1OC)C1C(=O)c3ccc4c(c3OC1CO2)CC(C(C)C)O4 (configuration not stated),inactive
13,NCCc1ccc(O)cc1 [listing 2 of 2 here],inactive
14,COC(=O)[C@@]1(Cc2ccccc2N=[N+]=[N-])N=C(c2ccc(OCCCO)cc2)O[C@H]1c1ccccc1N=[N+]=[N-],active
15,C[C@H]1CN(C)[C@@H](C)C[C@@H]1n1[nH]c(=O)cc1N,inactive
16,Nc1ccc2c(c1)CNCC2,inactive
17,CN1C(=O)NC(=O)/C(=C\C=C\c2ccco2)C1=O,inactive
18,COC(=O)[C@H]1O[C@@H]2C[C@H]3O[C@@H](n4cnc5c(N)ncnc54)[C@H](OC)[C@H]3O[C@@]2(O)[C@@H](O)[C@@H]1O,inactive
19,CCn1cnc2c(Nc3cccc(Cl)c3)nc(N[C@@H]3CCCC[C@@H]3N)nc21,active
20,Cc1ccc(OC(=O)N(C)C[C@@H]2OCc3ccccc3-c3c(n(C)c4ccccc34)C(=O)N([C@H](C)CO)C[C@H]2C)cc1,inactive
21,Cc1cc(O[C@@H]2O[C@H](CO)[C@@H](O)[C@H](O)[C@H]2O)c2c3c(c(=O)oc2c1)CCC3,inactive
22,CC(=O)O[C@H]1C(=O)[C@]2(C)[C@@H](O)C[C@H]3OC[C@@]3(OC(C)=O)[C@@H]2[C@H](OC(=O)c2ccccc2)[C@]2(O)C[C@H](O)C(C)=C1C2(C)C,inactive

row,SMILES,cytotoxicity call
1,CNC(=O)Oc1ccc2c(c1)C1(C)CCN(C)C1N2C.O=S(=O)(O)O (configuration not stated),inactive
2,COc1c(C[C@@H](C)O)c2c3c(C[C@@H](C)O)c(OC)c(=O)c4c(O)cc5c(c6c(cc(O)c(c1=O)c62)OCO5)c43,active
3,O=C(NC(=O)c1c(F)cccc1F)Nc1ccc(Cl)cc1,inactive
4,CCNC(=O)[C@H]1O[C@H](n2cnc3c(N)ncnc32)[C@@H](O)[C@@H]1O,inactive
5,O=C(O)CNCP(=O)(O)O,inactive
6,CCCCCCCCCCCCCCCC[N+](C)(C)C.[Br-],active
7,O=C(NC(=O)c1c(F)cccc1F)Nc1cc(Cl)c(OC(F)(F)C(F)C(F)(F)F)cc1Cl (configuration not stated),inactive
8,COC(=O)NC(=S)Nc1ccccc1NC(=S)NC(=O)OC,active
9,O=C(NC(O)C(Cl)(Cl)Cl)NC(O)C(Cl)(Cl)Cl (configuration not stated),inactive
10,Cc1cc2c(C(C)C)c(O)c(O)c(C=O)c2c(O)c1-c1c(C)cc2c(C(C)C)c(O)c(O)c(C=O)c2c1O [listing 1 of 2 here],active
11,[N-]=[N+]=NCc1ccccc1C[C@@]1(C(=O)NCCN2CCOCC2)N=C(c2ccc(OCCCO)cc2)O[C@@H]1c1ccccc1N=[N+]=[N-],inactive
12,COC(=O)[C@]1(Cc2ccccc2CN=[N+]=[N-])N=C(c2ccc(OCCCO)cc2)O[C@@H]1c1ccccc1CN=[N+]=[N-],inactive
13,COc1ccc(OC)c(C(O)C(C)N)c1.Cl (configuration not stated),inactive
14,C=C1CC2C(CCC3(C)C(=O)CCC23)C2(C)C=CC(=O)C=C12 (configuration not stated),inactive
15,O=C1[O][SbH]23[O]C(=O)C([O]2)C2[O][SbH]4([O]C(=O)C([O]4)C1[O]3)[O]C2=O,inactive
16,C=C1[C@@H](C)[C@H]2[C@H](Cc3ccccc3)NC(=O)[C@]23[C@H](OC(C)=O)/C=C/[C@](C)(O)C(=O)[C@@H](C)C/C=C/[C@H]3[C@@H]1O,active
17,N[C@]1(C(=O)O)CC[C@@H](C(=O)O)C1,inactive
18,CO[C@H]1[C@H](O)[C@@H](O[C@H]2[C@@H](C)O[C@@H](O[C@H]3[C@H](C)O[C@H](O[C@H]4CC[C@@]5(C)[C@@H](CC[C@@]6(O)[C@@H]5C[C@@H](O)[C@]5(C)[C@]6(O)CC[C@@]5(O)[C@@H](C)O)C4)C[C@@H]3OC)C[C@H]2OC)O[C@@H](C)[C@H]1O,inactive
19,[N-]=[N+]=NCc1ccccc1C[C@]1(C(=O)N2CCOCC2)N=C(c2ccc(OCCCO)cc2)O[C@H]1c1ccccc1N=[N+]=[N-],inactive
20,Cc1cc2c(C(C)C)c(O)c(O)c(C=O)c2c(O)c1-c1c(C)cc2c(C(C)C)c(O)c(O)c(C=O)c2c1O [listing 2 of 2 here],inactive
21,O=C1C[C@@H](c2ccncc2)C2(CCNCC2)N1,inactive
22,C[N+]1(C)CCCC(OC(=O)C(O)(c2ccccc2)c2ccccc2)C1.[Br-] (configuration not stated),inactive

row,SMILES,cytotoxicity call
1,Cc1ccc(OC(=O)N(C)C[C@H]2OCc3ccccc3-c3c(n(C)c4ccccc34)C(=O)N([C@H](C)CO)C[C@@H]2C)cc1,active
2,O=[N+]([O-])C(Br)(CO)CO [listing 2 of 2 here],active
3,FCCN1C[C@H]2CCN[C@H]2C1,inactive
4,CC(=O)OC[C@]12CCC(C)=C[C@H]1O[C@@H]1[C@H](O)[C@@H](OC(C)=O)[C@@]2(C)[C@]12CO2,active
5,CC(CO)NC(=O)C1C=C2c3cccc4[nH]cc(c34)CC2N(C)C1.O=C(O)C=CC(=O)O (configuration not stated),inactive
6,NCCc1nccs1,inactive
7,CC(N)(Cc1ccccc1)c1ccccc1 (configuration not stated),inactive
8,COc1cc([C@@H](O)CN)ccc1O,inactive
9,NCCc1ccncc1,inactive
10,Cc1nc2c(=O)n(C)c(=O)nc-2n(C)n1,active
11,CC[C@@H](N)[C@@H](O)c1ccc(O)c(O)c1,active
12,NCC1(c2c(F)cc(F)cc2F)CC1,inactive
13,NCCN1CCN(c2ccc(F)cc2)CC1,inactive
14,CO[C@H]1C[C@H](O[C@H]2CC[C@]3(C=O)[C@H]4CC[C@]5(C)[C@@H](C6=CC(=O)OC6)CC[C@]5(O)[C@@H]4CC[C@]3(O)C2)O[C@H](C)[C@H]1O,active
15,O=C1C=C2C(=CCO[C@@H]2O)O1,inactive
16,COc1cccc(N=[N+]=[N-])c1,inactive
17,CC(C)=CCCC1(C)C=Cc2c(O)c3c(c(CC=C(C)C)c2O1)OC12C(=CC4CC1C(C)(C)OC2(CC=C(C)C(=O)O)C4=O)C3=O (configuration not stated),active
18,CC(C)CCC[C@]1(C)C=Cc2c(O)c3c(c(CCC(C)C)c2O1)O[C@]12[C@H](C[C@@H]4C[C@H]1C(C)(C)O[C@]2(CC[C@@H](C)C(=O)O)[C@@H]4O)C3=O,inactive
19,O=c1[nH]c2ccccc2n1CCCN1CCC(n2c(=O)[nH]c3cc(Cl)ccc32)CC1,inactive
20,O=[N+]([O-])C(Br)(CO)CO [listing 1 of 2 here],active
21,O=C(O)C[C@@H]1CC[C@H]2NC[C@@H](O)COC[C@@H]2O1,inactive
22,COc1ccc(OC(=O)N(C)C[C@@H]2OCc3ccccc3-c3c(n(C)c4ccccc34)C(=O)N([C@H](C)CO)C[C@@H]2C)cc1,inactive

row,SMILES,cytotoxicity call
1,O=C(NC(=O)c1c(F)cccc1F)Nc1cc(Cl)c(OC(F)(F)[C@@H](F)C(F)(F)F)cc1Cl,active
2,CC(=CCn1c[n+](C)c2c(N)ncnc21)CCC1(C)C(C)CCC2(C)C(C)=CCCC21.[Cl-] (configuration not stated),inactive
3,NC1N[C@H]2CCCC[C@@H]2N1,inactive
4,COc1ccc(C2(CN)CCCC2)cc1,inactive
5,NCCc1ccc(O)cc1 [listing 1 of 2 here],inactive
6,Cc1cc(C(C#N)c2ccc(Cl)cc2)c(Cl)cc1NC(=O)c1cc(I)cc(I)c1O (configuration not stated),inactive
7,C[C@@H]1CN([C@@H](C)CO)C(=O)c2c(c3ccccc3n2C)-c2ccccc2CO[C@@H]1CN(C)C(=O)Oc1ccccc1,inactive
8,CC(C)(CN)CNc1ccc([N+](=O)[O-])c2cccnc12,inactive
9,C[C@H](N)[C@H](O)c1ccc(O)c(O)c1,inactive
10,O=C1[O][SbH]23[O]C(=O)[C@H]([O]2)[C@H]2[O][SbH]4([O]C(=O)[C@H]([O]4)[C@H]1[O]3)[O]C2=O,active
11,O=C(CBr)N1CC([N+](=O)[O-])([N+](=O)[O-])C1,inactive
12,Cc1ncc(CNC(=O)N(CCCl)N=O)c(N)n1.Cl,inactive
13,CCCCOC(=O)C1=CC(=O)CC(C)(C)O1,inactive
14,CCCCCCCCCC(=O)O[C@@H]1[C@@H](C)[C@]2(O)[C@@H](C=C(CO)C[C@]3(O)C(=O)C(C)=C[C@@H]23)[C@@H]2C(C)(C)[C@@]12OC(=O)CCCCCCCCC,active
15,Cc1ccc(OC(=O)N(C)C[C@H]2OCc3ccccc3-c3c(n(C)c4ccccc34)C(=O)N([C@@H](C)CO)C[C@@H]2C)cc1,inactive
16,CNc1ccccc1C(=O)O,inactive
17,Cl.c1cncc(C2CCCCN2)c1 (configuration not stated),inactive
18,[N-]=[N+]=NCc1ccccc1C[C@]1(C(=O)NCCN2CCOCC2)N=C(c2ccc(OCCCO)cc2)O[C@H]1c1ccccc1N=[N+]=[N-],inactive
19,Cc1ccc(OC(=O)N(C)C[C@@H]2OCc3ccccc3-c3c(n(C)c4ccccc34)C(=O)N([C@H](C)CO)C[C@@H]2C)cc1,inactive
20,CC1=C2C(=COC(C)C2C)C(O)=C(C(=O)O)C1=O (configuration not stated),inactive
21,O=[N+]([O-])c1cc([As](=O)(O)O)ccc1O,inactive
